This note sets out measurements from publication PMC6919601, “Identification of Plasmodium dipeptidyl aminopeptidase allosteric inhibitors by high throughput screening” (PLoS ONE, 2019).

The structures appear in SMILES notation. Hit rate of the full screen: of about 110,000 compounds, about 230 (0.21%) showed an effect of 50% or more. Many of the other results were omitted from the sample, so strong results are more common in it than they were.
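Also: 30 min substrate incubation versus DMSO and 10 µM JCP410 controls.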

For this assay, the target named is DPAP1 (Plasmodium falciparum, UniProt Q8IIJ9). Description: primary screen, percent inhibition; read by cleavage of a fluorogenic dipeptide substrate; higher = more effect of the substance. Further details: species or system P. falciparum D10 trophozoite lysates; single well. The protocol: HTS was performed in black 384-well plates. The first and last two columns of each plate contained our negative (DMSO) and positive (10 μM JCP410) controls, and the 20 central columns the test compounds at 10 μM. Compounds were first diluted 50-fold into assay buffer (50 mM sodium acetate, 5 mM MgCl2, 10 mM β-mercaptoethanol, and 0.1% CHAPS, pH 5.5) from a 10 mM DMSO stock plates. One microliter of this 200 μM intermediate stock plate was dispensed into the assay plate. […] After 30 min, the reaction was quenched with 20 μL of 0.5 M acetic acid, and the fluorescent intensity measured at 523 nm (λex = 492 nm) using an Analyst HT multimode plate reader (Molecular Devices).
Sequence of DPAP1 (Q8IIJ9 whole entry, looked up): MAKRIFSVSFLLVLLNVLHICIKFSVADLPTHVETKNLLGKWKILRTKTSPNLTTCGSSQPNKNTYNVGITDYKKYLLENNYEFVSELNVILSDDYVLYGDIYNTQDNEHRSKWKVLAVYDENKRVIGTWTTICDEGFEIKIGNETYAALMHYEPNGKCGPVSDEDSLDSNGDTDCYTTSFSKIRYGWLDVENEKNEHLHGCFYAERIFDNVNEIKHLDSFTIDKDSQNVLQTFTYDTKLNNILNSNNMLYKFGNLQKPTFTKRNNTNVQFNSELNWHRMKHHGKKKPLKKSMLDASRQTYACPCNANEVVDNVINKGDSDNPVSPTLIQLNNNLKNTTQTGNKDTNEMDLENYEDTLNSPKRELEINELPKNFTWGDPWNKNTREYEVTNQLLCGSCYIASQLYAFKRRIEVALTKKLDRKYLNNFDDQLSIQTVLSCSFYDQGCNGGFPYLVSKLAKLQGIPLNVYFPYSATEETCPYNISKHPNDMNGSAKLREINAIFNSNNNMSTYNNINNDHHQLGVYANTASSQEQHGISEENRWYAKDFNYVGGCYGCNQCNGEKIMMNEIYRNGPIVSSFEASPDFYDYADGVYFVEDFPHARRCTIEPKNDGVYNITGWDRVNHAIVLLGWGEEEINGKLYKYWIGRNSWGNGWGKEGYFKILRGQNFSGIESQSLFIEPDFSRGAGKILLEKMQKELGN
For `CCOC(=O)c1sc(-c2ccccc2)nc1O`, the “% Inhibition @ 10 uM” value turned out to be 66.9%.
Then `CCCCOc1ccc(C2=NC(=O)/C(=C/c3cccc(OC)c3OC)O2)cc1`, with 2.1%; and `CC1(C)Cc2c(sc3[nH]c(=S)[nH]c(=S)c23)CO1`, with 15%.
Then `O=C1CN(S(=O)(=O)c2ccccc2)CCN1S(=O)(=O)c1ccccc1`, with 60.8%; and `N#Cc1c(C(F)(F)F)cc(-c2cccs2)nc1SCC(=O)Nc1nccs1`, with 0.121%.
For `O=C(NCc1ccccc1Br)C1CCCN(c2nnc(N3CCCC3=O)s2)C1` (stereo not drawn), the “% Inhibition @ 10 uM” value came out at -4.68%.
As for `Nc1ncnc2c1nc(S(=O)(=O)O)n2Cc1ccccc1`, the figure is -1.69%.
As for `O=C(c1cccs1)c1conc1C(=O)c1ccc(Br)cc1`, the “% Inhibition @ 10 uM” value was 93.8%.
Then `Cc1ccc(-c2csc(N)n2)cc1`, with 20.7%.
As for `N#CC1=C2SCN(Cc3ccccc3)CN2C(=O)CC1c1cccc2ccccc12` (stereo not drawn), the figure is 51.5%; as for `CCS(=O)(=O)N1CCC(C(=O)NCc2ccc(F)cc2Cl)CC1`, -6.75%.
Then `COc1cccc(C2=NS(=O)(=O)N(C)C(C(=O)N3CCCC3)=C2)c1`, with 3.92%; and `Cc1ccnc(NC(=O)c2ccc(C)c(C)c2)c1`, with 2.64%.
For the compound `Cc1nnc(NC(=O)CSc2nnc(CNC(=O)COc3ccc(Cl)cc3)o2)s1`, the “% Inhibition @ 10 uM” value is recorded as -5.27%.
As for `CCOc1cc(CN2CCN(Cc3ccccc3)CC2)ccc1O`, the figure is 3.9%; as for `COc1ccc(C2CC(=O)N3CN(CCC(C)C)CSC3=C2C#N)cc1OC` (stereo not drawn), 46.8%; as for `Cc1ccc(-c2nn3c(C4COc5ccccc5O4)nnc3s2)cc1C` (stereo not drawn), 2.89%.
Take `COc1cccc2cc(-c3cn(-c4cccc(C)c4)c(S)n3)c(=O)oc12`: the “% Inhibition @ 10 uM” value is 20.1%.
As for `COc1ccc(-c2cc(C(=O)N3CCOCC3)c3ccccc3n2)cc1`, the figure is 0.245%; as for `COc1ccc(C2CC(=O)N3CN(C(C)c4ccccc4)CSC3=C2C#N)cc1OC` (stereo not drawn), 28%; as for `COCCOC(=O)N/C=C\c1nc(O)c2ccccc2n1`, -4.65%.
As for `COc1ccc2nc3sc(C(=O)N4CCOCC4)cc3cc2c1`, the figure is 89.7%; as for `COc1ccc2ccccc2c1C1CC(=O)N2CN(Cc3ccccc3)CSC2=C1C#N` (stereo not drawn), 35.8%; as for `CC1=C(C#N)C(c2cccnc2)C2=C(O)CC(C)(C)CC2=N1` (stereo not drawn), -4.03%.
Then `COc1ccc(-c2noc(CCC(=O)NCc3cc(OC)ccc3OC)n2)cc1`, with 0.675%; and `CCOC(=O)c1sc(C)c2c(O)nc(-c3ccccc3)nc12`, with -1.47%; and `COc1ccc(S(=O)(=O)Nc2cccc(C(C)=O)c2)cc1`, with -1.92%.
For `CCOc1ccc(C2CC(=O)N3CN(CCc4ccccc4)CSC3=C2C#N)cc1` (stereo not drawn), the “% Inhibition @ 10 uM” value was determined as 71.1%.
Regarding `COc1ccc2nc3sc(C(=O)N4CCC5(CC4)OCCO5)cc3cc2c1`, the “% Inhibition @ 10 uM” value came out at -4.16%.
Then `CN(C)CC1CSCCC1(O)c1cccc(Cl)c1` (stereo not drawn), with -4.54%; and `O=C1NC(=O)/C(=C\c2ccc(-c3ccc(Cl)c(C(=O)O)c3)o2)S1`, with 8.24%; and `Cn1cc(Br)c(C(=O)Nc2sc3c(c2C(N)=O)CCCCC3)n1`, with 51.9%.
As for `COc1cc(C2CC(=O)N3CN(C4CCCCC4)CSC3=C2C#N)ccc1O` (stereo not drawn), the figure is -1.28%.
Then `c1ccc(CSc2nccn2Cc2ccccc2)cc1`, with -1.97%; and `COc1cccc(/C=C2/SC(=O)N(CC(=O)Nc3ccc(C)cc3)C2=O)c1O`, with 30.1%.
Turning to `CCC1CCC(NCCN(C)C)CC1` (stereo not drawn), the “% Inhibition @ 10 uM” value is -3.42%.
On to `CCn1nc(C)c(C(=O)Nc2ccn(Cc3ccccc3)n2)c1C`, for which the “% Inhibition @ 10 uM” value was 3.21%.
Then `CCOC(=O)c1sc2nc(N3CCOCC3)c3c(c2c1N)CCCC3`, with -2.87%; and `Cc1nnc(SCc2ccc(F)cc2)nc1O`, with 3.62%; and `COc1ccccc1Oc1ccc(S(=O)(=O)Nc2cccc(C(C)=O)c2)cc1`, with 67.2%.
Take `CCS(=O)(=O)c1nc(S(=O)(=O)c2ccc(Cl)cc2)c(N2CCOCC2)s1`: the “% Inhibition @ 10 uM” value was -2.25%.
Take `Cc1ccc(C2CC(=O)N3CN(C(C)c4ccccc4)CSC3=C2C#N)cc1` (stereo not drawn): the “% Inhibition @ 10 uM” value was 10.6%.
In the case of `COCCCNC(=O)c1cnn2c(C(F)(F)F)cc(-c3cccs3)nc12`, the “% Inhibition @ 10 uM” value was -2.26%.
As for `Cc1cc(=O)n2nc(N(C)CC(=O)NCc3ccc4c(c3)OCO4)sc2n1`, the figure is 3%.
Then `Cc1ccccc1C1CC(=O)N2CN(Cc3ccccc3)CSC2=C1C#N` (stereo not drawn), with 31.2%.
Then `CCCC1CCC(C2=N/C(=C\c3cc(OC)c(OC)cc3OC)C(=O)O2)CC1` (stereo not drawn), with -3.33%; and `CCc1ccc(C2CC(=O)N3CN(Cc4ccccc4)CSC3=C2C#N)cc1` (stereo not drawn), with 39.2%.
`Cc1ccc(-c2csc(C3C(N)=NC(S)=C(C#N)C34CCCCC4)n2)cc1` (stereo not drawn): the “% Inhibition @ 10 uM” value is given as 89.8%.
As for `CC1CCN(S(=O)(=O)c2ccc(NC(=O)C(C)(C)C)cc2)CC1`, the figure is -6.17%.
With `CCOc1ccc(C2CC(=O)N3CN(Cc4ccccc4)CSC3=C2C#N)cc1` (stereo not drawn), the “% Inhibition @ 10 uM” value was 48.5%.
Then `O=C(O)C1Nc2c(cccc2C(F)(F)F)C2C=CCC12` (stereo not drawn), with 0.345%.
Then `Cc1cc(Cl)ccc1N(CC(=O)Nc1ccc2c(c1)OCO2)S(=O)(=O)c1ccccc1`, with 8.03%; and `COc1cccc(-c2[nH]c3c(C#N)cnn3c2NCCC(C)C)c1`, with 76.4%; and `CC1(C)CC2=NC3=C(C(=O)CC(C)(C)C3)C(c3cc(Cl)c(O)c(Cl)c3)C2=C(O)C1` (stereo not drawn), with 13.2%.
Then `COc1cccc(CN2CCN(Cc3ccc(OC)c(OC)c3OC)CC2)c1`, with -6.74%.
With `CC(=O)Nc1sc2c(c1C(N)=O)CCCCCC2`, the “% Inhibition @ 10 uM” value is 2.65%.
Then `CCOC(=O)c1c(NC(=O)C23CC4CC(CC(C4)C2)C3)sc2c1CCCC2`, with -1.36%; and `CCSc1cc(C)nc2ncnn12`, with 7.56%.
As for `O=C1c2cccc3cccc(c23)C(=O)N1CCN1CCN(S(=O)(=O)c2ccc(Cl)cc2)CC1`, the figure is 5.97%; as for `CCCCCCCc1c(C#N)c(N)nc(S)c1C#N`, 71.3%.
As for `COc1ccc(C2CC(=O)N3CN(Cc4cccnc4)CSC3=C2C#N)cc1` (stereo not drawn), the figure is 46.3%.
On to `Cc1cccc(-c2[nH]c3c(C#N)cnn3c2NCCC(C)C)c1`, for which the “% Inhibition @ 10 uM” value was 3.84%.
As for `COc1cccc(C2CC(=O)N3CN(CCc4sccc4C)CSC3=C2C#N)c1` (stereo not drawn), the figure is 56.9%.
